Compound activity: PubChem, The Scripps Research Institute Molecular Screening Center
Wee1 degr inh = blocks degradation of human Wee1 kinase; 1.2% of 220,000 active; HeLa Luc-Wee1K328M stability, luciferase luminescence; 100% = proteasome inhibitor MG132 effect; reporter increase, % at 5 µM;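 active = activation above the mean of all tested compounds plus 3 SD, set per screening run, cut at about 8.8% in these data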;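 also: cells exposed to compound for 20 h before luminescence read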
hgDAF12 agonist = hgDAF-12 agonism, primary luciferase screen | HEK293 GAL4-hgDAF12 UAS-luciferase reporter, agonist luminescence; normalized to butyrate control | activation, % at 6.8 µM | 1.8% of 370,000 active | AID 687014;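 active = activation above a cutoff set at the mean of all screened compounds plus 3 SD, cut at about 10% in these data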
ssDAF-12 act = S. stercoralis DAF-12 activation, primary screen; HEK293 ssDAF-12/GRIP1 lit1-tk-luc reporter, luminescence; % of 3 µM dafachronic acid response; activation, % at 6.8 µM; 1% of 370,000 active; AID 652126;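 active = activation above the mean over all tested compounds plus 3 SD, cut at about 0.9% in these data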
hcDAF12 agonist = activates DAF-12 receptor from parasite H. contortus. HEK293 hcDAF-12 lit1-tk-luc reporter, luminescence; 0% DMSO, 100% Δ7-dafachronic acid. activation, % at 6.8 µM. 1.4% of 370,000 active. AID 652067;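 active = activation above the mean of all tested compounds plus 3 SD, cut at about 5.5% in these data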
DAX1 inh-1 = DAX1 (NR0B1) inhibition, primary screen | HEK293T StAR-luciferase reporter, SF-1/DAX-1 repression relief | inhibition, % at 6.8 µM | 1.1% of 370,000 active | AID 652010;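 active = inhibition above the mean over all tested compounds plus 3 SD, cut at about 3.6% in these data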;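 also: higher inhibition means more luminescence from relief of DAX-1 repression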
DAX1 inh-2 = inhibits human nuclear receptor DAX1; P51843; HEK293 Gal4-DAX1 luciferase reporter, luminescence; inhibition, % at 6.75 µM; 0.99% of 340,000 active; AID 504766;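 active = inhibition above the mean over all tested compounds plus 3 SD, cut at about 4.2% in these data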;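 also: inhibition shows as a rise in luminescence from relieved DAX1 repression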
Target sequence (P51843 207-470 limits assumed): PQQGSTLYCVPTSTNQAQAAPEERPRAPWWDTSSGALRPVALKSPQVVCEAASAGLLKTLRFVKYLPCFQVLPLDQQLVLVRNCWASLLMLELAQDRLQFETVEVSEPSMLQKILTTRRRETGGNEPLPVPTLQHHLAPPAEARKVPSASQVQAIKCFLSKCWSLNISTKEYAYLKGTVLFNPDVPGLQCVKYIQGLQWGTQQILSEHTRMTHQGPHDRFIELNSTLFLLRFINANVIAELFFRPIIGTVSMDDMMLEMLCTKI
Wee1 stab conf = confirmation of human Wee1 degradation inhibitors. activation, % at 5 µM. 4% of 1,100 active. shares compounds with Wee1 degr inh. HeLa Luc-Wee1K328M degradation, luminescence; vehicle 0%, proteasome-blocked wells 100%; in the data active = activation above about 8.9%
Of the large screens only hits and unclear results are named; the others gave an inactive call (follow-up assays come after a bar, where shown). An excerpt weighted towards active compounds, which were near 4.6% of everything screened.

Cc1cc(OCc2nnc(SC(C)C(=O)O)n2Cc2ccccc2)ccc1Cl (configuration not stated)	Wee1 degr inh 18 (no result: DAX1 inh-2) | Wee1 stab conf inactive
Cc1ccc(N2C(=O)C(CN3CCOCC3)C2c2ccccc2)cc1 (configuration not stated)	none
C=Cc1ccc(C(=O)Nc2nnc(-c3cccnc3)s2)cc1	none (no result: Wee1 degr inh, DAX1 inh-2)
Cc1nn(C2CCS(=O)(=O)C2)c(C)c1CN(C)C(=O)c1ccc(S(=O)(=O)N(C)C)cc1 (configuration not stated)	none (no result: Wee1 degr inh)
COc1ccc(C2CC(C(F)(F)F)n3ncc(C(=O)Nc4cccc(O)c4)c3N2)cc1OC (configuration not stated)	Wee1 degr inh 13 | Wee1 stab conf inactive
Cc1ccc(S(=O)(=O)n2c(N)nc3ccccc32)cc1	none (no result: Wee1 degr inh)
CN(CC(=O)Nc1ccc(Cl)cc1)C(=O)C1CCCC1	none (no result: Wee1 degr inh)
Cc1ccsc1/C=C1/CN(C)Cc2c1nc1ccccc1c2C(=O)O	Wee1 degr inh 11 | Wee1 stab conf inactive
NNC(=O)c1ccc(COc2ccc3ccccc3c2)cc1	Wee1 degr inh 15 | Wee1 stab conf inactive
COc1cc(NCCCC(C)N)c2ncccc2c1 (configuration not stated)	Wee1 degr inh 29 | Wee1 stab conf inactive
Cc1ccc(NC(=O)CSc2nnc(-c3cccs3)o2)cc1S(=O)(=O)N(C)C	Wee1 degr inh 21 (no result: hgDAF12 agonist, ssDAF-12 act, hcDAF12 agonist, DAX1 inh-1, DAX1 inh-2) | Wee1 stab conf inactive
Cn1c(=NC(=O)c2ccccc2[N+](=O)[O-])sc2cccc(F)c21	Wee1 degr inh 17, hgDAF12 agonist 13 | Wee1 stab conf inactive
S=C(Nc1ccc(Cl)cc1)NC1CCCCC1	none
CCCCNS(=O)(=O)c1ccc2nc(-c3cccnc3)cc(C(=O)NC(C)C)c2c1	Wee1 degr inh 19 | Wee1 stab conf inactive
c1ccc(-n2cnnc2SCc2cn3ccsc3n2)cc1	Wee1 degr inh 13 | Wee1 stab conf inactive
O=C(OCC1OC(n2cnc3c(N(C(=O)c4ccccc4)C(=O)c4ccccc4)ncnc32)C(O)C1F)c1ccccc1 (configuration not stated)	Wee1 degr inh 11 (no result: hgDAF12 agonist, ssDAF-12 act, hcDAF12 agonist, DAX1 inh-1) | Wee1 stab conf inactive
CC(C)N(Cc1ccccc1)C(=O)CSc1nccn1C	Wee1 degr inh 12 | Wee1 stab conf inactive
O=C/C(=C\Nc1ccc(Br)cc1)c1nc2ccccc2o1	none
CCC(C)(C)NC(=O)C(c1ccncc1)N(C(=O)Cn1nnc2ccccc21)c1cc2c(cc1C(C)=O)OCO2 (configuration not stated)	Wee1 degr inh 14 | Wee1 stab conf inactive
COC(=O)C1=CN(Cc2ccccc2)C=C(C(=O)OC)C1c1cc(F)ccc1F	none (no result: Wee1 degr inh)
Cc1ccc(S(=O)(=O)N2CCOCC2)cc1NC(=O)COC(=O)c1ccc(Br)o1	none (no result: Wee1 degr inh)
CC1CC(C)CN(CC(=O)NC(c2ccccc2)c2ccccc2)C1 (configuration not stated)	Wee1 degr inh 12 | Wee1 stab conf inactive
Cc1cccc(OCC(=O)O/N=C(\N)c2ccccn2)c1C	Wee1 degr inh 11 | Wee1 stab conf inactive
Cc1ccc(CSc2nnc3c(n2)OC2(Nc4ccccc4-3)C(=O)Nc3ccc(F)cc32)cc1 (configuration not stated)	none
Cc1cc2c(c(=O)o1)[C@@]1(C(=O)Nc3ccccc31)C1=C(CCCC1=O)O2	none (no result: Wee1 degr inh, DAX1 inh-2)
O=C(Nc1ccc(Cl)c(Cl)c1)c1cccc2c1-c1ccccc1C2=O	none (no result: Wee1 degr inh, DAX1 inh-2)
Cc1ccnc(N2C3CCC2CC(O)(c2ccccc2)C3)n1 (configuration not stated)	Wee1 degr inh 12 | Wee1 stab conf inactive
CCc1nc2ccc(C(=O)N3CCCC(C(N)=O)C3)cn2c1N(C)Cc1ccc(OC)cc1 (configuration not stated)	none (no result: Wee1 degr inh, DAX1 inh-2)
O=C(C[n+]1cn(C(F)F)c2ccccc21)c1ccc(OC(F)F)cc1	Wee1 degr inh 15 | Wee1 stab conf inactive
N#Cc1c(NC(=O)CSc2nnc(-c3ccccc3)o2)sc2c1CCCC2	none (no result: hgDAF12 agonist, ssDAF-12 act, hcDAF12 agonist, DAX1 inh-1)
